{"source": "paper PMC6925144", "about": "“A prospective compound screening contest identified broader inhibitors for Sirtuin 1” (Scientific Reports, 2019)", "note": "Whole data set: some 3,200 compounds, median “TSA(without NAD+) / Primary screening (TSA) / delta Tm (K)” near -0.07, cut for the highest 2% near 0.37. This excerpt belongs to a sample that is enriched for the highest values."}
{"target": "NAD-dependent deacetylase Sirtuin 1 (human, UniProt Q96EB6)", "sequence (Q96EB6 2-747 limits assumed)": "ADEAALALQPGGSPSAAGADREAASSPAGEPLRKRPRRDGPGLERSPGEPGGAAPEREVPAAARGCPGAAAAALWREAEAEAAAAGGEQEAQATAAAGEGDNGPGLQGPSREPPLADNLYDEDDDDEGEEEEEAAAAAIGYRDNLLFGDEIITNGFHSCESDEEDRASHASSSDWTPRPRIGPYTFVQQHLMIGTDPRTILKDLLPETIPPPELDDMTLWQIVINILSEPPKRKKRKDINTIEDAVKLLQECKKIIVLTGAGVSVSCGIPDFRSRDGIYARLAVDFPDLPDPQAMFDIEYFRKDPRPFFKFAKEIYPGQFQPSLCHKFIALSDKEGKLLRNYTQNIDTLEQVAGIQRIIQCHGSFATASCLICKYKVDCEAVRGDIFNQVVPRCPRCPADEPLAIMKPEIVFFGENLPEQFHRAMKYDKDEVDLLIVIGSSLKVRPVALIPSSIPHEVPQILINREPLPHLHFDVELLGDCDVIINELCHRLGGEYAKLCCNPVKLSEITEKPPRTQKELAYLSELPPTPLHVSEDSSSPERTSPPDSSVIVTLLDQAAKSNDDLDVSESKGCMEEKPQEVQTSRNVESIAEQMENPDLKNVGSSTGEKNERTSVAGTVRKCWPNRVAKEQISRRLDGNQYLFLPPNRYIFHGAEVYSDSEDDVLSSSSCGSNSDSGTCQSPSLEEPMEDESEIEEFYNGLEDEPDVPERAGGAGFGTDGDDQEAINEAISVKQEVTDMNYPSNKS", "experiment": "primary screen, delta tm", "parameters": "single well (n = 1)", "details": "10 µM", "protocol": "A total of 3,192 compounds extracted from the proposed lists were first screened by thermal shift assay (TSA), which determined a melting temperature shift (ΔTm) of Sirtuin 1 upon the addition of a test compound at a concentration of 10 µM (n = 1) with primary hit criteria of ΔTm > 0.45 K or ΔTm < −1.5 K. Primary hits (48 compounds) were retested in the same assay at three concentrations (5, 10, 20 µM, n = 4) for hit confirmation and for dose-dependency check. Secondary hits (41 compounds) were checked their selectivity for Sirtuin 1 based on counterscreening on unrelated protein targets (bovine carbonic anhydrase (CA) and recombinant SH2 domain of hABL1 kinase (ABL1)) at three different concentrations (5, 10, 20 µM, n = 4), which yielded 38 hit compounds, hereafter referred to as TSA hits. The TSA screening above was conducted in the absence of NAD+.", "units": {"TSA(without NAD+) / Primary screening (TSA) / delta Tm (K)": "K"}}
{"smiles": "N#Cc1cc(Br)ccc1NCC1(CCO)CCOC1", "note": "(stereo not shown)", "TSA(without NAD+) / Primary screening (TSA) / delta Tm (K)": -0.24}
{"smiles": "CC1(C)C(=O)Nc2ccccc2N1C(=O)CNc1cccc2c1CCCC2", "TSA(without NAD+) / Primary screening (TSA) / delta Tm (K)": -0.24}
{"smiles": "Cc1ccc(C(=Nc2c(C)cc(C)cc2C)c2ccc(C)cc2)cc1", "TSA(without NAD+) / Primary screening (TSA) / delta Tm (K)": -0.04}
{"smiles": "O=C(Nc1ccc(Oc2ncccn2)cc1)c1ccc(S(=O)(=O)Nc2ccc(F)cc2)cc1", "TSA(without NAD+) / Primary screening (TSA) / delta Tm (K)": -0.11}
{"smiles": "CN(c1ccccc1)S(=O)(=O)c1cccc(C(=O)Nc2ccccc2)c1", "TSA(without NAD+) / Primary screening (TSA) / delta Tm (K)": 0.12}
{"smiles": "Cc1nc(N2CCC(C(N)=O)CC2)c2c3c(sc2n1)CCCC3", "TSA(without NAD+) / Primary screening (TSA) / delta Tm (K)": 0.56}
{"smiles": "COc1ccc(CNC(=S)NC2CCCCC2)cc1OC", "TSA(without NAD+) / Primary screening (TSA) / delta Tm (K)": -0.23}
{"smiles": "NC(=O)Cn1cnc2c(cnn2-c2ccccc2)c1=O", "TSA(without NAD+) / Primary screening (TSA) / delta Tm (K)": -0.08}
{"smiles": "CCCCCCCCNC(=O)/C(C#N)=C/c1c[nH]c2ccccc12", "TSA(without NAD+) / Primary screening (TSA) / delta Tm (K)": 0.58}
{"smiles": "Cc1ccc(-c2cc(C(=O)OC(C)C(=O)Nc3cccc([N+](=O)[O-])c3)[nH]n2)cc1", "note": "(stereo not shown)", "TSA(without NAD+) / Primary screening (TSA) / delta Tm (K)": 0.12}
{"smiles": "C=CCOc1cccc(C2C(C(=O)c3ccco3)=C(O)C(=O)N2CCCN2CCOCC2)c1", "note": "(stereo not shown)", "TSA(without NAD+) / Primary screening (TSA) / delta Tm (K)": -0.08}
{"smiles": "COc1ccc(NC(C)c2ccc(S(C)=O)cc2)cn1", "note": "(stereo not shown)", "TSA(without NAD+) / Primary screening (TSA) / delta Tm (K)": -0.18}
{"smiles": "CC(C)(C)c1ccc(OCC(=O)NNC(=O)c2cccnc2O)cc1", "TSA(without NAD+) / Primary screening (TSA) / delta Tm (K)": 0.17}
{"smiles": "CC1CCc2[nH]c3ccc(C(=O)OCC(=O)NC(=O)NC45CC6CC(CC(C6)C4)C5)cc3c2C1", "note": "(stereo not shown)", "TSA(without NAD+) / Primary screening (TSA) / delta Tm (K)": 0.27}
{"smiles": "NC(=O)C1CCCN(c2ncnc3sc4c(c23)CCCC4)C1", "note": "(stereo not shown)", "TSA(without NAD+) / Primary screening (TSA) / delta Tm (K)": -0.18}
{"smiles": "COc1ccc2[nH]cc(C3CCN(C(=O)c4coc(C)c4)CC3)c2c1", "TSA(without NAD+) / Primary screening (TSA) / delta Tm (K)": -0.03}
{"smiles": "COc1ccc(NC(=O)c2ccc(NC(=O)COC(=O)C34CC5CC(CC(Br)(C5)C3)C4)cc2)cc1", "TSA(without NAD+) / Primary screening (TSA) / delta Tm (K)": 1.08}
{"smiles": "Cc1ccc(Nc2nnc(SCC(=O)NC(=O)NCc3ccco3)s2)cc1", "TSA(without NAD+) / Primary screening (TSA) / delta Tm (K)": 0.07}
{"smiles": "CCOc1cc(N2CCOCC2)c(OCC)cc1NC(=O)C1=COCCO1", "TSA(without NAD+) / Primary screening (TSA) / delta Tm (K)": -0.15}
{"smiles": "O=C(NCc1cccc(NC(=O)C2CC2)c1)c1ccc(C(=O)c2ccccc2)cc1", "TSA(without NAD+) / Primary screening (TSA) / delta Tm (K)": -0.11}
{"smiles": "O=C(c1cnc2ccccc2n1)N1CCCC1c1nc2ccccc2s1", "note": "(stereo not shown)", "TSA(without NAD+) / Primary screening (TSA) / delta Tm (K)": -0.04}
{"smiles": "Cc1ccc(NC(=O)c2cccc(S(=O)(=O)N(C)c3ccc(C)cc3)c2)cc1", "TSA(without NAD+) / Primary screening (TSA) / delta Tm (K)": 0.45}
{"smiles": "COC(=O)c1ccccc1NC(=O)Cc1c[nH]c2ccccc12", "TSA(without NAD+) / Primary screening (TSA) / delta Tm (K)": -0.22}
{"smiles": "CC(NC(=O)CNC(=O)CNC(=O)c1cccs1)c1ccccn1", "note": "(stereo not shown)", "TSA(without NAD+) / Primary screening (TSA) / delta Tm (K)": -0.23}
{"smiles": "c1nc(N2CCNCC2)c2sccc2n1", "TSA(without NAD+) / Primary screening (TSA) / delta Tm (K)": -0.08}
{"smiles": "CN(C)c1ccc(NC(=O)c2cccc(S(=O)(=O)N(C)c3cccc(Cl)c3)c2)cc1", "TSA(without NAD+) / Primary screening (TSA) / delta Tm (K)": 0.27}
{"smiles": "CC(C)Oc1ccc(C(=O)C2=C(O)C(=O)N(CCCN3CCOCC3)C2c2cccs2)cc1", "note": "(stereo not shown)", "TSA(without NAD+) / Primary screening (TSA) / delta Tm (K)": -0.23}
{"smiles": "Cc1ccc(N(C)S(=O)(=O)c2cccc(C(=O)Nc3sccc3C(N)=O)c2)cc1", "TSA(without NAD+) / Primary screening (TSA) / delta Tm (K)": 0.17}
{"smiles": "O=C(NC(=S)Nc1ccc(-c2nc3ccccc3[nH]2)cc1)C12CC3CC(CC(C3)C1)C2", "TSA(without NAD+) / Primary screening (TSA) / delta Tm (K)": 0.58}
{"smiles": "Cc1ccc(C23CC4CC(CC(C(=O)OCC(=O)Nc5ccc(S(N)(=O)=O)cc5)(C4)C2)C3)cc1", "TSA(without NAD+) / Primary screening (TSA) / delta Tm (K)": 0.32}
{"smiles": "COc1ccccc1NC(=O)c1ccc(NC(=O)COC(=O)C23CC4CC(CC(C4)C2)C3)cc1", "TSA(without NAD+) / Primary screening (TSA) / delta Tm (K)": 0.42}
